SMILES strings stand for the structures. About 250 (12%) of roughly 2,000 compounds were called active. Many of the other results were omitted from the sample, so actives are more common in it than they were. A number with no mark means an inactive call. Cut-off read from the data, not from the text of the source: active = hERG blockade below about -20% or above about 20%; inactive = in between.

For the experiment, the target named is Voltage-gated inwardly rectifying potassium channel KCNH2 (Homo sapiens) (UniProt Q12809). The experiment is described as follows: modulators of KCNH2 ion channel function, cellular (AID 376).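 Note: 0% = buffer alone and 100% = reference blocker.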 The following applies: hERG-expressing cells, channel activity single-concentration screen; concentration not given here.
Sequence of Voltage-gated inwardly rectifying potassium channel KCNH2 (Homo sapiens) (Q12809 whole entry, looked up): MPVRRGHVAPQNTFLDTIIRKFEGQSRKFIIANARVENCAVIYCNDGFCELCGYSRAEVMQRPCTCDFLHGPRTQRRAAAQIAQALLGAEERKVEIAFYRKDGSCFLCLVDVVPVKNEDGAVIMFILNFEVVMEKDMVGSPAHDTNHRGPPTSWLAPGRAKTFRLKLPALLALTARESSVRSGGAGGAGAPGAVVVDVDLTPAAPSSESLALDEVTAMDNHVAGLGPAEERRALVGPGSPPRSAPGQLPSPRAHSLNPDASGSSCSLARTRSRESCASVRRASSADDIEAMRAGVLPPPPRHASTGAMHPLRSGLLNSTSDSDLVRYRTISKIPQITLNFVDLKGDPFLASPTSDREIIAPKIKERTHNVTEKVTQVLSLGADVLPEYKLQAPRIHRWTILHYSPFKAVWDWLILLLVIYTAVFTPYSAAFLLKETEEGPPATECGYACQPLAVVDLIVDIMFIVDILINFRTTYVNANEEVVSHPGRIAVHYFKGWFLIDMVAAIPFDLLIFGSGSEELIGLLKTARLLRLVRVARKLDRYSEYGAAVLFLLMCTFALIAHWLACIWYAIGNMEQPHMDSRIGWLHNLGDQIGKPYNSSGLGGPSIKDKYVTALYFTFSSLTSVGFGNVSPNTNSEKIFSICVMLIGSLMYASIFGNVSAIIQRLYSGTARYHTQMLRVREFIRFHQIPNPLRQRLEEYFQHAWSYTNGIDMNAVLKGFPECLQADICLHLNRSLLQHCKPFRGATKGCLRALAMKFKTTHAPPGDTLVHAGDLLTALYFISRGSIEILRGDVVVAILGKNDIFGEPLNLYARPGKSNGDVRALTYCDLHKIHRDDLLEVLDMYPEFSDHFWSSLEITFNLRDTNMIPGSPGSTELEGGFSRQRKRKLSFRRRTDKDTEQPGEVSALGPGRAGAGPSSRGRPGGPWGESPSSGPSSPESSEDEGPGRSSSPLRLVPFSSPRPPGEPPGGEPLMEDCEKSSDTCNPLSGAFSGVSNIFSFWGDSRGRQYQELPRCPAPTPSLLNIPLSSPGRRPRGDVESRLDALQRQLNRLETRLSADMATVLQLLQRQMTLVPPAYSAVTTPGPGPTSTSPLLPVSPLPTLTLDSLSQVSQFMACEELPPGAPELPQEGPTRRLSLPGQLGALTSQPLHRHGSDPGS
As to `O=[As](O)(O)c1ccc(Cc2ccc([As](=O)(O)O)cc2)cc1`, the hERG blockade is -1.48%.

With `O.O.[NH-]C1(C(=O)O)CCCC1.[NH-]C1(C(=O)O)CCCC1.[Ni+2]`, the hERG blockade was 1.76%.

In the case of `CC(c1ccccc1)N1CCN(C(C)c2ccccc2)CC1` (centres undefined), the hERG blockade was 2.64%.

For the compound `CCNCCC1(CC)C(=O)NC(=O)NC1=O`, the hERG blockade is -21.7% (active).

Consider `Nc1ccc(S(=O)(=O)c2ccc(NCN3C(=O)NC(=O)C(=O)C3=O)cc2)cc1`, for which the hERG blockade is 20%.

Take `C[n+]1c(C=Cc2ccc(O)c3ncccc23)[se]c2ccccc21`: the hERG blockade is 24% (active).

For `CC(Br)(C(=O)O)C(Br)C(=O)O` (centres undefined), the hERG blockade was 11.1%.

For `CCOC(=O)C1C(O)CC2c3ccccc3-c3ccccc3C21` (centres undefined), the hERG blockade is -9.9%.

For the compound `CSc1ccc2c(c1)c(CCN)c(C)n2Cc1ccccc1Cl`, the hERG blockade was 102% (active).

`CC12CN(CC[N+](C)(C)C)CC1(C)C1CCC2O1` (centres undefined): the hERG blockade was -0.461%.

For the compound `O=S(=O)(O)C(=Cc1ccccc1)c1ccccc1` (tested in a mixture with another compound), the hERG blockade is -5.32%.

For `Oc1ccc(C(O)C2CCCCN2)cc1O` (centres undefined), the hERG blockade is 1.5%.

With `COc1cc2c(cc1OC)C13CC[N+]4(C)CC5=CCOC6CC(=O)N2C1C6C5CC34O` (centres undefined), the hERG blockade is 0.126%.

Take `NCCc1ccc(S(=O)(=O)O)cc1[N+](=O)[O-]`: the hERG blockade is 2.55%.

Regarding `NC(Cc1c[nH]c2cc([N+](=O)[O-])ccc12)C(=O)O` (centres undefined), the hERG blockade is -0.372%.

`O=C(O)C(O)(c1ccc(-c2ccccc2)cc1)c1ccc(-c2ccccc2)cc1`: the hERG blockade is 33.6% (active).

`Nc1cc[c]([Hg])cc1.Nc1nc2c(ncn2C2OC(CO)C(O)C2O)c(=[SH+])[nH]1` (centres undefined): the hERG blockade is 2%.

Regarding `N#CS.N=C=S.N=C=S.[Cu+2].[NH2-].[NH2-].[NH2-].[NH2-].c1ccc2ncccc2c1`, the hERG blockade was 6.79%.

In the case of `O=C(O)c1cc(N=Nc2ccc([As](=O)(O)O)cc2)ccc1O`, the hERG blockade is 3.08%.

In the case of `Oc1ccc(CCNCc2cc3c(cc2Br)OCO3)cc1`, the hERG blockade is -0.605%.

For `O=[As](O)(O)c1ccc(N=Nc2ccc(O)cc2)cc1`, the hERG blockade was -7.36%.

Regarding `CS(=N)(=O)CCC(N)P(=O)(O)O` (centres undefined), the hERG blockade is -8.23%.

Turning to `CS(=O)(=O)OC1CN2CCC1CC2` (centres undefined), the hERG blockade is -24.5% (active).

As for `NC(Cc1ccccc1)P(=O)(O)O` (centres undefined), the hERG blockade was 1.7%.

As for `CC12CCC(O)CC1CCC1C2CCC2(C)C(C(=O)CC(O)C(F)(F)F)CCC12` (centres undefined), the hERG blockade is -1.73%.

As to `CC1(C)N=C(N)N=C(N)N1c1cccc(C(=O)Nc2ccc(S(=O)(=O)F)cc2)c1`, the hERG blockade is 24.1% (active).

For `O=[As](O)(O)c1ccc2nc3cc([As](=O)(O)O)ccc3nc2c1`, the hERG blockade is 6.6%.

In the case of `O=C(Nc1cc[c]([Sb](=[O])([OH])[OH])cc1)c1ccccc1`, the hERG blockade is 5.03%.

In the case of `Nc1nc(N)c(N=Nc2ccc([As](=O)(O)O)c(O)c2)c(N)n1`, the hERG blockade was -5.01%.

With `CC1CCC2(O)C3(C)CC4(O)OC2(C1O)C1(O)C3(O)C(OC(=O)c2ccc[nH]2)C(O)(C(C)C)C41C` (centres undefined), the hERG blockade is 2.45%.

`CC(=O)OC1CC2(C)C(=CC1C1SCCS1)CCC1C2CCC2(C)C(OC(C)=O)CCC12` (centres undefined): the hERG blockade was 4.12%.

For the compound `O=C(O)CSCC(=O)O`, the hERG blockade was -1.83%.

Consider `NC(CCP(=O)(O)O)C(=O)O` (centres undefined), for which the hERG blockade is 5.51%.

As for `C(=NCCN1CCOCC1)=NC1CCCCC1`, the hERG blockade is 6.97%.

Consider `COc1cc2ccccc2c2cc([N+](=O)[O-])oc12`, for which the hERG blockade is 15.9%.

With `CC1=C2C(=O)C3C(CC=C4CC(O)CCC43C)C2CCC12OC1CC(C)CNC1C2C` (centres undefined), the hERG blockade is 18.8%.

Regarding `O=C(O)CC1OCC=C2CN3CCC45c6ccccc6NC4C1C2CC35` (centres undefined), the hERG blockade was -7.07%.

`COc1ccc(CC(N)c2ccc(OC)cc2)cc1` (centres undefined): the hERG blockade was 16.9%.

`Cc1ccc(O)cc1` (tested in a mixture with another compound): the hERG blockade is -3.08%.

On to `Oc1cccc2cccnc12`, for which the hERG blockade was -22.9% (active).

As for `O=C(O)C(Cc1cnc[nH]1)N1C(=O)c2ccccc2C1=O` (centres undefined), the hERG blockade is 14.2%.

With `CC1(C)CCC(C)(C)c2c1ccc(O)c2Cc1c(O)ccc2c1C(C)(C)CCC2(C)C`, the hERG blockade is -7.52%.

In the case of `Cc1ccc(OP(=O)(Oc2ccc(C)cc2)N2C=Cc3ccccc3C2C#N)cc1` (centres undefined), the hERG blockade was 0.907%.

`c1cncc(CNCCN2CCNCC2)c1`: the hERG blockade is -8.8%.

Regarding `O=[As](O)(O)c1ccc(NCc2ccccc2)cc1`, the hERG blockade was -4.95%.

`NC(=O)c1ccc(C(=O)Nc2ccc([As](=O)(O)O)cc2)cc1`: the hERG blockade was 8.1%.

`CC12CCC(CN(CCC[N+](C)(C)C)C1)C2(C)C` (centres undefined): the hERG blockade is 4.55%.

As to `Cc1ccc(C2(c3ccc(C)c(O)c3C)CCN(C)CC2)c(C)c1O`, the hERG blockade was 21.1% (active).

Regarding `O=P(O)(OP(=O)(O)c1ccccc1)c1ccccc1` (tested in a mixture with another compound), the hERG blockade was -3.18%.

Values taken from PubChem BioAssay AID376 (PDSP, 2006).
